# In publication PMC11062922 (Nature Chemical Biology, 2023):
# Like-named read-outs stand apart in the source and are kept apart here.
# Columns and labels:
# Parameters in all cases: species or system human, MV4-11 + K-562 + COLO205 + SK-N-BE2 + OVCAR-8
# ADCK3 = conditions: read-out: apparent Kd, n = 1
# CDK4 = conditions: read-out: apparent Kd, n = 1
# LIMK1 = conditions: read-out: apparent Kd, n = 1
# SIK3 = conditions: read-out: apparent Kd, compound concentrations: 100 nM and 1000 nM (sheet 'Samples'), n = 1
# ERBB3 = conditions: read-out: apparent Kd, compound concentrations: 100 nM and 1000 nM (sheet 'Samples'), n = 1
# CSNK1A1 = conditions: read-out: apparent Kd, n = 1
# PIM2 = conditions: read-out: apparent Kd, n = 1
# PKN3 = conditions: read-out: apparent Kd, n = 1
# AURKA = conditions: read-out: apparent Kd, n = 1
# MAPK11 = conditions: read-out: apparent Kd, n = 1
# PIK3CG = conditions: read-out: apparent Kd; compound concentrations: 100 nM and 1000 nM (sheet 'Samples'), CATDS: 3.2678630734210498E-2; n = 1
# PRKAG1 = conditions: read-out: apparent Kd, n = 1
# SYK = conditions: read-out: apparent Kd, n = 1
# STK10 = conditions: read-out: apparent Kd, n = 1
# NUAK1 = conditions: read-out: apparent Kd, n = 1
# ACVR2B = conditions: read-out: apparent Kd, compound concentrations: 100 nM and 1000 nM (sheet 'Samples'), n = 1
# EPHA4 = conditions: read-out: apparent Kd, n = 1
# EPHB3 = conditions: read-out: apparent Kd; compound concentrations: 100 nM and 1000 nM (sheet 'Samples'), CATDS: 6.3203902610818402E-2; n = 1
# CDK7 = conditions: read-out: apparent Kd, n = 1
# BMPR1A = conditions: read-out: apparent Kd, n = 1
# [1] = compound concentrations:100 nM and 1000 nM (sheet 'Samples')
compound,measurement,setting,value
CC(=O)N1CCN(c2ccc(Nc3nccc(-c4sc(C(C)C)nc4-c4cccc(NS(=O)(=O)c5ccccc5)c4)n3)cn2)CC1 [GSK1645872A],potency estimated from few doses,"ADCK3; compound concentrations: 100 nM and 1000 nM (sheet 'Samples'), CATDS: 3.3548638845590201E-2",570 nM
same,potency estimated from few doses,"CDK4; compound concentrations: 100 nM and 1000 nM (sheet 'Samples'), CATDS: 2.3530905499939799E-2",1530 nM
same,potency estimated from few doses,"LIMK1; compound concentrations: 100 nM and 1000 nM (sheet 'Samples'), CATDS: 9.09760903229518E-2",111 nM
CN1CCN(c2ccc(Nc3nc(N)c(C(=O)c4ccc5c(c4)OCCO5)s3)cc2)CC1 [RO0505124-000],potency estimated from few doses,"ADCK3; compound concentrations: 100 nM and 1000 nM (sheet 'Samples'), CATDS: 0.21536092464867401",935 nM
CC(C)c1nc(-c2cccc(NS(=O)(=O)c3c(F)cccc3F)c2)c(-c2ccnc(Nc3ccc(N4CCOCC4)nc3)n2)s1.Cl [GSK1723980B],potency estimated from few doses,"CDK4; compound concentrations: 100 nM and 1000 nM (sheet 'Samples'), CATDS: 1.44710084593789E-2",1810 nM
same,potency estimated from few doses,"LIMK1; compound concentrations: 100 nM and 1000 nM (sheet 'Samples'), CATDS: 8.5923205073472897E-2",36.9 nM
same,potency estimated from few doses,SIK3; CATDS: 1.4935731096458E-2,1520 nM
N#Cc1cnc2cc(-c3cnc(CNCCN4CCOCC4)s3)ccc2c1Nc1ccc(Oc2ccccc2)cc1 [GW664114X],potency estimated from few doses,ERBB3; CATDS: 9.1270292154097404E-2,245 nM
Fc1ccc(-c2c(-c3ccncc3)[nH]c3nccnc23)cc1 [RO1155697-000],potency estimated from few doses,CSNK1A1; [1],667 nM
same,potency estimated from few doses,PIM2; [1],1070 nM
same,potency estimated from few doses,PKN3; [1],31.1 nM
COc1ccc(-c2nc3n(c2-c2ccncc2)CCC3)cc1.COc1ccc(-c2nc3n(c2-c2ccncc2)CCC3)cc1.O=S(=O)(O)O.O=S(=O)(O)O [SKF-104493-B2],potency estimated from few doses,"PIM2; compound concentrations: 100 nM and 1000 nM (sheet 'Samples'), CATDS: 0.11675722362862",1570 nM
same,potency estimated from few doses,"PKN3; compound concentrations: 100 nM and 1000 nM (sheet 'Samples'), CATDS: 0.15312963325727599",911 nM
CS(=O)(=O)c1ccc(-c2cnc(N)c(C(=O)Nc3ccccc3)n2)cc1 [VE-821],potency estimated from few doses,"ADCK3; compound concentrations: 100 nM and 1000 nM (sheet 'Samples'), CATDS: 0.149033723356022",1370 nM
COc1cccc(-n2cnc3c(N/N=C/c4ccncc4)ncnc32)c1 [GW813360X],potency estimated from few doses,ERBB3; CATDS: 0.18333833775407599,961 nM
CN1CCN(Cc2ccc(NC(=O)Nc3ccc(N(C)c4ccnc(Nc5ccc(CS(C)(=O)=O)cc5)n4)cc3)cc2)CC1.Cl [GW827654A],potency estimated from few doses,"AURKA; compound concentrations: 100 nM and 1000 nM (sheet 'Samples'), CATDS: 6.4898936627914502E-2",288 nM
O=S(=O)(CCOCc1ccc(-c2ccc3ncnc(Nc4ccc(OCc5cccc(F)c5)c(Cl)c4)c3c2)o1)c1ccccc1 [GW615311X],potency estimated from few doses,"AURKA; compound concentrations: 100 nM and 1000 nM (sheet 'Samples'), CATDS: 3.2222679542607199E-2",1020 nM
same,potency estimated from few doses,"LIMK1; compound concentrations: 100 nM and 1000 nM (sheet 'Samples'), CATDS: 2.6639361665983699E-2",1500 nM
same,potency estimated from few doses,"MAPK11; compound concentrations: 100 nM and 1000 nM (sheet 'Samples'), CATDS: 2.56124612703456E-2",1650 nM
same,potency estimated from few doses,PIK3CG,992 nM
same,potency estimated from few doses,"PKN3; compound concentrations: 100 nM and 1000 nM (sheet 'Samples'), CATDS: 2.28065209428794E-2",2200 nM
same,potency estimated from few doses,"PRKAG1; compound concentrations: 100 nM and 1000 nM (sheet 'Samples'), CATDS: 2.7047929037046701E-2",1450 nM
same,potency estimated from few doses,"SYK; compound concentrations: 100 nM and 1000 nM (sheet 'Samples'), CATDS: 2.2434221169995199E-2",2300 nM
COc1cc2ncn(-c3cc(OCc4cccs4)c(C(N)=O)s3)c2cc1OC [GSK312948A],potency estimated from few doses,STK10; [1],109 nM
CNC(=O)c1ccccc1Nc1nc(Nc2cccc(CS(C)(=O)=O)c2)ncc1C.O=CO [GSK1520489A],potency estimated from few doses,"AURKA; compound concentrations: 100 nM and 1000 nM (sheet 'Samples'), CATDS: 6.1882254370992797E-2",16.9 nM
same,potency estimated from few doses,"NUAK1; compound concentrations: 100 nM and 1000 nM (sheet 'Samples'), CATDS: 1.6678428283329098E-2",217 nM
same,potency estimated from few doses,"STK10; compound concentrations: 100 nM and 1000 nM (sheet 'Samples'), CATDS: 2.4296695352096099E-2",88.5 nM
Cc1ccc(O)cc1Nc1ccnc2ccc(C(C)(C)C)cc12 [GW856805X],potency estimated from few doses,ACVR2B; CATDS: 2.76899291361602E-2,1250 nM
same,potency estimated from few doses,"EPHA4; compound concentrations: 100 nM and 1000 nM (sheet 'Samples'), CATDS: 7.4195620286495498E-2",22 nM
same,potency estimated from few doses,EPHB3,31.7 nM
CC(C)c1nc(-c2ccc(F)c(NS(=O)(=O)c3c(F)cccc3F)c2)c(-c2ccnc(Nc3ccc(N4CCOCC4)nc3)n2)s1 [GSK1804250A],potency estimated from few doses,LIMK1; [1],125 nM
N#Cc1cccc(Nc2nccc(-c3cnn4ncccc34)n2)c1 [GW778894X],potency estimated from few doses,CDK4; [1],1830 nM
same,potency estimated from few doses,CDK7; [1],373 nM
same,potency estimated from few doses,CSNK1A1; [1],731 nM
same,potency estimated from few doses,NUAK1; [1],792 nM
CN(C)Cc1ccc(-c2ccc3c(Nc4ccc(Oc5ccccn5)cc4)ccnc3c2)o1 [GW567148X],potency estimated from few doses,"CDK7; compound concentrations: 100 nM and 1000 nM (sheet 'Samples'), CATDS: 2.45792325734666E-2",573 nM
same,potency estimated from few doses,"EPHA4; compound concentrations: 100 nM and 1000 nM (sheet 'Samples'), CATDS: 2.1324962018011699E-2",824 nM
same,potency estimated from few doses,"PKN3; compound concentrations: 100 nM and 1000 nM (sheet 'Samples'), CATDS: 1.7061922393971401E-2",1730 nM
COc1cc2nccc(Nc3ccc(Oc4ccccc4)cc3)c2cc1OC.Cl [GI261656A],potency estimated from few doses,ERBB3; CATDS: 4.9978680002658399E-2,623 nM
COc1cc2ncn(-c3cc(OCCCc4ccccc4)c(C(N)=O)s3)c2cc1OC [GSK205189A],potency estimated from few doses,CDK7; [1],79.1 nM
same,potency estimated from few doses,EPHA4; [1],1250 nM
same,potency estimated from few doses,NUAK1; [1],1770 nM
same,potency estimated from few doses,PRKAG1; [1],1310 nM
Cl.Cn1c(=O)c(Cc2ccc(F)cc2F)cc2cnc(NC3CCOCC3)nc21 [RO3308757-001],potency estimated from few doses,CDK7; [1],331 nM
same,potency estimated from few doses,EPHA4; [1],743 nM
CC(C)c1nc(-c2cccc(NS(=O)(=O)c3c(F)cccc3F)c2F)c(-c2ccnc(Nc3ccc(N4CCOCC4)nc3)n2)s1 [GSK2008607A],potency estimated from few doses,"LIMK1; compound concentrations: 100 nM and 1000 nM (sheet 'Samples'), CATDS: 3.4604855317968697E-2",358 nM
CC(=O)c1c(-c2ccncc2)[nH]c(-c2ccncc2)c1C [GW493036X],potency estimated from few doses,"CSNK1A1; compound concentrations: 100 nM and 1000 nM (sheet 'Samples'), CATDS: 4.1725323261606301E-2",874 nM
same,potency estimated from few doses,PKN3; [1],1070 nM
CNc1nccc(-c2c(-c3ccc(F)cc3)ncn2C2CCN(C)CC2)n1 [SB-222903],potency estimated from few doses,CSNK1A1; [1],139 nM
same,potency estimated from few doses,MAPK11; [1],1080 nM
Nc1nc(N)c2nc(-c3ccccc3)[nH]c2n1 [SKF-12778],potency estimated from few doses,AURKA; [1],1110 nM
same,potency estimated from few doses,CSNK1A1; [1],972 nM
same,potency estimated from few doses,SYK; [1],1850 nM
Fc1cc(Cl)ccc1Nc1ccnc2cc(-c3ccc(CN4CCOCC4)o3)ccc12 [GW560109X],potency estimated from few doses,ACVR2B; CATDS: 7.2197051902398501E-2,673 nM
same,potency estimated from few doses,SIK3; CATDS: 5.0355620048332002E-2,1910 nM
COc1cc2ncn(-c3cc(OCc4ccncc4)c(C(N)=O)s3)c2cc1OC [GSK336313A],potency estimated from few doses,STK10; [1],1930 nM
Cc1cc(O)cc(C)c1/C=C/c1cncc(-c2nn[nH]n2)c1.Cl [GW441806A],potency estimated from few doses,"BMPR1A; compound concentrations: 100 nM and 1000 nM (sheet 'Samples'), CATDS: 4.5522705937236799E-2",1370 nM
same,potency estimated from few doses,ERBB3; CATDS: 9.8413353572783496E-2,174 nM
same,potency estimated from few doses,"STK10; compound concentrations: 100 nM and 1000 nM (sheet 'Samples'), CATDS: 4.0928454430712802E-2",2050 nM
CC(=O)N1CCN(c2ccc(Nc3nccc(-c4sc(C(C)C)nc4-c4cccc(NS(=O)(=O)c5cccc(Cl)c5)c4)n3)cn2)CC1 [GSK1660437A],potency estimated from few doses,"LIMK1; compound concentrations: 100 nM and 1000 nM (sheet 'Samples'), CATDS: 8.9017548853229503E-2",288 nM
COc1cc2ncn(-c3cc(OCc4sccc4Cl)c(C(N)=O)s3)c2cc1OC [GSK448459A],potency estimated from few doses,STK10; [1],333 nM
COc1cc(F)c(F)c(F)c1C(=O)c1cnc(NC2CCN(S(C)(=O)=O)CC2)nc1N [RO4600703-000],potency estimated from few doses,CDK4; [1],1310 nM
same,potency estimated from few doses,CDK7; [1],821 nM
NC(=O)c1cccnc1COc1cc(-c2ccc(N3CCOCC3)nc2)cc2ncccc12 [BI01125081],potency estimated from few doses,ADCK3; [1],257 nM
same,potency estimated from few doses,BMPR1A; [1],1370 nM
same,potency estimated from few doses,NUAK1; [1],1080 nM
COc1ccc(C2=C(c3cn(C)c4ccccc34)C(=O)NC2=O)cc1OC [RO3206363-000],potency estimated from few doses,"PRKAG1; compound concentrations: 100 nM and 1000 nM (sheet 'Samples'), CATDS: 0.103334601265543",99.5 nM
